Measurements as given in PubChem BioAssay AID1159580 (chemical genetic matrix, 2015).
Screen size: about 5,500 compounds; about 2,000 (36%) were called active. Not shown: some 18% with an inconclusive outcome. No stated cut-off is given here; in the data, active means normalized growth mostly below about 0.91 (no sharp cut-off); inconclusive means no clear call, values can overlap the other calls; inactive means mostly above about 0.92. Some of the results follow.

Assay: chemical genetic growth profiling, strain panel (AID 1159580);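 further: tested at 20 µM; growth read once vehicle control cultures reached saturation at 30 °C; 1 = growth at the plate median or of vehicle wells; lower values mean less growth of the strain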
Settings: S. cerevisiae deletion strains, growth OD
[1] = locus YBR229C, strain ROT2, active compounds read low
[2] = locus YCL061C, strain MRC1, active compounds read low
[3] = locus YDL101C, strain DUN1, active compounds read low
[4] = locus YEL061C, strain CIN8, active compounds read low
[5] = locus YHR030C, strain SLT2, active compounds read low
[6] = locus YJR075W, strain HOC1, active compounds read low
[7] = locus YLR039C, strain RIC1, active compounds read low
[8] = locus YMR307W, strain GAS1, active compounds read low
[9] = locus YPL241C, strain CIN2, active compounds read low

Measured: normalized growth

N#C/C(=C\N(CCS(=O)(=O)c1ccc(Cl)cc1)Cc1cccs1)S(=O)(=O)c1ccc(Cl)cc1
inactive: locus YAL013W, strain DEP1, active compounds read low 0.999 | [1] 1.01 | [2] 1.02 | [3] 1 | locus YDR150W, strain NUM1, active compounds read low 1.08 | [4] 0.973 | locus YGR078C, strain PAC10, active compounds read low 1.01 | [5] 1.05 | locus YHR087W, strain rtc3, active compounds read low 1.01 | locus YJR043C, strain POL32, active compounds read low 1.03 | [6] 1.04 | locus YKL190W, strain CNB1, active compounds read low 0.987 | [7] 1.06 | locus YLR058C, strain SHM2 (second series), active compounds read low 1 | locus YLR085C, strain ARP6, active compounds read low 0.943 | locus YLR262C, strain YPT6, active compounds read low 1.06 | locus YML094W, strain GIM5, active compounds read low 0.981 | locus YMR219W, strain ESC1, active compounds read low 1 | locus YMR263W, strain SAP30, active compounds read low 1.09 | [8] 1.08 | locus YNL153C, strain GIM3, active compounds read low 1.03 | locus YNL298W, strain CLA4 (second series), active compounds read low 0.947 | locus YNL322C, strain KRE1, active compounds read low 0.996 | locus YNR030W, strain Alg12, active compounds read low 1 | locus YPL055C, strain LGE1, active compounds read low 1.13 | [9] 0.981 | locus YPR135W, strain CTF4, active compounds read low 1.19

COc1c2c(cc3c1OCO3)C13C=C[C@H](OC)CC1N(C2)CC3O (stereo not given in full)
inactive: locus YAL021C, strain ccr4, active compounds read low 0.966 | locus YAL026C, strain drs2, active compounds read low 0.976 | locus YAL030W, strain snc1, active compounds read low 0.996 | locus YBL061C, strain skt5, active compounds read low 0.984 | locus YBR009C, strain hhf1, active compounds read low 1 | locus YBR021W, strain FUR4, active compounds read low 1.06 | locus YBR023C, strain chs3, active compounds read low 0.981 | locus YBR171W, strain sec66, active compounds read low 1 | [1] 1 | locus YBR231C, strain swc5, active compounds read low 1 | locus YBR279W, strain paf1, active compounds read low 0.963 | locus YCL011C, strain gbp2, active compounds read low 0.969 | locus YCL016C, strain dcc1, active compounds read low 0.955 | locus YCL029C, strain bik1, active compounds read low 0.981 | [2] 0.979 | locus YCL069W, strain vba3, active compounds read low 0.991 | locus YCR088W, strain abp1, active compounds read low 0.991 | locus YDL005C, strain med2, active compounds read low 0.976 | locus YDL035C, strain GPR1, active compounds read low 1.03 | locus YDL040C, strain nat1, active compounds read low 1 | locus YDL074C, strain BRE1, active compounds read low 1.01 | [3] 0.985 | locus YDL185W, strain tfp1, active compounds read low 0.961 | locus YDL192W, strain arf1, active compounds read low 0.986 | locus YDR001C, strain nth1, active compounds read low 0.988 | locus YDR069C, strain doa4, active compounds read low 0.963 | locus YDR101C, strain arx1, active compounds read low 1.01 | locus YDR137W, strain rgp1, active compounds read low 0.953 | locus YDR159W, strain sac3, active compounds read low 0.968 | locus YDR162C, strain NBP2, active compounds read low 0.99 | locus YDR195W, strain ref2 0.966 | locus YDR297W, strain sur2, active compounds read low 0.976 | locus YDR318W, strain mcm21, active compounds read low 0.989 | locus YDR334W, strain swr1, active compounds read low 0.978 | locus YDR335W, strain msn5, active compounds read low 0.972 | locus YDR388W, active compounds read low 0.983 | locus YDR392W, strain spt3, active compounds read low 0.915 | locus YDR502C, strain sam2, active compounds read low 0.988 | locus YEL003W, strain gim4, active compounds read low 1 | locus YEL037C, strain rad23, active compounds read low 0.983 | locus YEL061C, strain CIN8 (second series), active compounds read low 0.984 | [4] 1 | locus YER015W, strain faa2, active compounds read low 0.972 | locus YER016W, strain bim1, active compounds read low 0.975 | locus YER110C, active compounds read low 0.97 | locus YER111C, strain swi4, active compounds read low 0.977 | locus YER155C, strain BEM2 (second series), active compounds read low 1.05 | locus YER155C, strain BEM2, active compounds read low 0.997 | locus YER167W, strain BCK2, active compounds read low 0.998 | locus YFR010W, strain ubp6, active compounds read low 1.02 | locus YGL078C, strain dbp3, active compounds read low 0.975 | locus YGL086W, strain mad1, active compounds read low 1 | locus YGL167C, strain pmr1, active compounds read low 0.999 | locus YGL173C, strain kem1, active compounds read low 1.01 | locus YGL227W, strain vid30, active compounds read low 0.987 | locus YGL240W, strain doc1, active compounds read low 1.04 | locus YGL248W, strain PDE1, active compounds read low 0.999 | locus YGL253W, strain hxk2, active compounds read low 0.963 | locus YGR135W, strain pre9, active compounds read low 0.972 | locus YGR252W, strain gcn5, active compounds read low 1.08 | locus YHR013C, strain ard1, active compounds read low 0.956 | locus YHR027C, strain rpn1, active compounds read low 0.989 | [5] 0.986 | locus YHR079C, strain IRE1 (second series), active compounds read low 0.986 | locus YHR094C, strain hxt1, active compounds read low 0.978 | locus YHR129C, strain ARP1, active compounds read low 0.994 | locus YHR142W, strain chs7, active compounds read low 0.951 | locus YHR200W, strain rpn10, active compounds read low 0.992 | locus YIL066C, strain RNR3, active compounds read low 1 | locus YIL073C, strain SPO22, active compounds read low 0.94 | locus YIL125W, strain kgd1, active compounds read low 0.984 | locus YIR030C, strain dcg1, active compounds read low 0.97 | locus YJL092W, strain hpr5, active compounds read low 0.982 | locus YJL095W, strain BCK1 (second series), active compounds read low 0.972 | locus YJL095W, strain BCK1, active compounds read low 0.975 | locus YJL115W, strain asf1, active compounds read low 0.957 | locus YJL129C, strain trk1, active compounds read low 0.95 | locus YJL134W, strain LCB3, active compounds read low 0.99 | locus YJL154C, strain vps35, active compounds read low 0.977 | locus YJL164C, strain tpk1, active compounds read low 1.02 | locus YJL166W, strain qcr8, active compounds read low 0.989 | locus YJL168C, strain set2, active compounds read low 0.985 | locus YJL187C, strain SWE1 (second series), active compounds read low 0.98 | locus YJL187C, strain SWE1, active compounds read low 0.987 | [6] 1 | locus YKL009W, strain mrt4, active compounds read low 0.992 | locus YKL068W, active compounds read low 0.98 | locus YKL085W, strain MDH1 (second series), active compounds read low 1 | locus YKL085W, strain MDH1, active compounds read low 1 | locus YKL160W, strain elf1, active compounds read low 0.95 | locus YKR001C, strain vps1, active compounds read low 0.99 | locus YKR026C, strain gcn3, active compounds read low 0.993 | locus YKR091W, strain srl3, active compounds read low 0.978 | locus YLL001W, strain dnm1, active compounds read low 0.996 | locus YLL026W, active compounds read low 0.98 | locus YLL041C, strain sdh2, active compounds read low 0.98 | locus YLR027C, strain aat2, active compounds read low 0.996 | [7] 1 | locus YLR058C, strain SHM2, active compounds read low 0.994 | locus YLR102C, strain apc9, active compounds read low 0.988 | locus YLR221C, strain rsa3, active compounds read low 1.04 | locus YLR258W, strain gsy2, active compounds read low 0.981 | locus YLR262C, strain YPT6 (second series), active compounds read low 1 | locus YLR268W, strain sec22, active compounds read low 1.02 | locus YLR320W, strain mms22, active compounds read low 1.02 | locus YLR342W, strain FKS1 (second series), active compounds read low 1.08 | locus YLR342W, strain FKS1, active compounds read low 0.988 | locus YLR357W, strain rsc2, active compounds read low 0.981 | locus YLR370C, strain arc18, active compounds read low 0.971 | locus YLR371W, strain rom2, active compounds read low 0.957 | locus YLR384C, strain iki3, active compounds read low 0.978 | locus YLR418C, strain cdc73, active compounds read low 1.01 | locus YML016C, strain PPZ1, active compounds read low 0.999 | locus YML032C, strain rad52, active compounds read low 1 | locus YML120C, strain ndi1, active compounds read low 1 | locus YML124C, strain tub3, active compounds read low 0.982 | locus YMR058W, strain fet3, active compounds read low 0.979 | locus YMR078C, strain ctf18, active compounds read low 0.967 | locus YMR125W, strain sto1, active compounds read low 0.98 | locus YMR129W, active compounds read low 0.965 | locus YMR205C, strain PFK2, active compounds read low 1.02 | locus YMR223W, strain ubp8, active compounds read low 0.986 | locus YMR231W, strain pep5, active compounds read low 0.993 | [8] 1.23 | locus YNL067W, strain RPL9B, active compounds read low 0.974 | locus YNL071W, strain lat1, active compounds read low 0.993 | locus YNL128W, strain TEP1, active compounds read low 0.985 | locus YNL209W, strain ssb2, active compounds read low 0.963 | locus YNL233W, strain BNI4, active compounds read low 1.01 | locus YNL248C, strain rpa49, active compounds read low 0.938 | locus YNL250W, strain rad50, active compounds read low 0.983 | locus YNL271C, strain bni1, active compounds read low 0.992 | locus YNL298W, strain CLA4, active compounds read low 0.985 | locus YNL307C, strain MCK1, active compounds read low 0.991 | locus YNL322C, strain KRE1 (second series), active compounds read low 0.983 | locus YNR049C, strain mso1, active compounds read low 0.954 | locus YNR052C, strain pop2, active compounds read low 0.977 | locus YOL012C, strain htz1 0.827 | locus YOL147C, strain pex11, active compounds read low 0.983 | locus YOR001W, strain rrp6, active compounds read low 1.05 | locus YOR061W, strain CKA2, active compounds read low 0.993 | locus YOR069W, strain VPS5, active compounds read low 0.986 | locus YOR070C, strain gyp1, active compounds read low 0.974 | locus YOR080W, strain dia2, active compounds read low 0.964 | locus YOR083W, strain WHI5, active compounds read low 0.928 | locus YOR106W, strain vam3, active compounds read low 0.957 | locus YOR136W, strain idh2, active compounds read low 0.992 | locus YOR144C, strain elg1, active compounds read low 0.99 | locus YOR184W, strain ser1, active compounds read low 1.04 | locus YOR265W, strain rbl2, active compounds read low 0.99 | locus YOR270C, strain vph1, active compounds read low 0.973 | locus YOR290C, strain snf2, active compounds read low 0.956 | locus YOR316C, strain cot1, active compounds read low 0.983 | locus YPL051W, strain arl3, active compounds read low 0.963 | locus YPL078C, strain atp4, active compounds read low 0.96 | locus YPL106C, strain sse1, active compounds read low 0.984 | locus YPL240C, strain hsp82, active compounds read low 0.992 | [9] 0.988 | locus YPR119W, strain clb2, active compounds read low 0.981 | locus YPR141C, strain kar3, active compounds read low 0.968 | locus YPR163C, strain tif3, active compounds read low 0.996 | locus YPR167C, strain met16, active compounds read low 0.981 | strain wtn01, active compounds read low 1.01
